Screens deposited in PubChem BioAssay by National Center for Advancing Translational Sciences (NCATS).
DT40 TDP1 no CPT = qHTS for Inhibitors of human tyrosyl-DNA phosphodiesterase 1 (TDP1): qHTS in cells in absence of CPT | DT40 Tdp1-/- hTDP1 cells, no CPT, ATP luminescence, 48 h | AID 686978, 2013 | Potency, µM (highest dose often 46.2 µM), without a hit: top-dose activity change, negative = growth inhibition, hits mostly inhibitors | 420,000 tested, 15% active; further: potency means the concentration at half of the fitted maximal effect; on the % scale 0 is the no-effect control and ±100 the full control effect; nearly all actives have a fitted effect of over 55% in size
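Camptothecin absent (DMSO only). Human TDP1-complemented DT40 knockout cells, 400 cells/well, 37 °C for minimum 48 hr; ATP measured via CellTiter-Glo, 30 min dark incubation, luminescence.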
IL1B secr inh = inhibitors of inflammasome signaling (IL-1 beta secretion); THP-1 LPS/ATP IL-1B secretion, AlphaLISA, 16 h; active compounds read low; activity change, % at 57.5 µM; 360,000 tested, 4.7% active; AID 743279; in the data active means activity change below about -50%; inconclusive means mostly about -30% to -49%; further: on the % scale 0 is the no-effect control and ±100 the full control effect
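Secreted IL-1B measured by AlphaLISA bead assay after 16 h compound exposure of THP-1 cells; compounds (final up to 57.5 uM) added 1 h before LPS (250 ng/mL) and ATP (1.25 mM) stimulation; lower signal means less secretion.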
DT40 TDP1 CPT = growth inhibition of DT40 Tdp1-/-;hTDP1 cells with camptothecin (screen for TDP1 inhibitors); chicken DT40 Tdp1-/-;hTDP1 cells + 20 nM CPT, ATP luminescence, 48 h; Potency, µM (highest dose often 46.2 µM), for inactives: at the highest dose activity change, negative = growth inhibition, actives largely listed as inhibitors; 420,000 tested, 12% active; AID 686979; further: potency means the concentration at half of the fitted maximal effect; on the % scale 0 is the no-effect control and ±100 the full control effect; nearly all actives have a fitted effect of over 55% in size
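Cell growth measured by CellTiter-Glo luminescence after a minimum 48 h, 37 C compound exposure with 20 nM CPT in Tdp1-knockout DT40 cells stably expressing hTDP1, seeded 400/well; qHTS titration format.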
HepG2 tox = HepG2 cytotoxicity, counter-screen for TGF-b inhibitors; 410,000 tested, 0.76% active; Potency, µM (doses to about 46.1 µM), for the others: at the top dose activity change, negative = cytotoxicity, actives largely listed as cytotoxic; AID 588856; HepG2 CAGA-GFP viability, ATP luminescence, 18 h; further: potency means the concentration at half of the fitted maximal effect
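CellTiter-Glo luminescence gave cytotoxicity after 18 hours at 37 degrees C. The cells were HepG2 CAGA-GFP in 1% FBS DMEM, stimulated with 500 pg/mL TGF-beta after compound addition. %Activity was normalised to no-cell wells (complete cell-killing) and DMSO (no toxicity), and curves were fitted and classified.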
TGFb SMAD3 inh = blocks TGF-b signaling; HepG2 CAGA-GFP TGF-b/SMAD3 reporter, GFP fluorescence, 18 h; TGF-beta stimulated, 500 pg/mL final; Potency, µM (series often up to 46.1 µM), for inactives: at the top dose activity, negative = inhibition, usual class: inhibitors; 410,000 tested, 1.2% active; further: potency means the concentration at half of the fitted maximal effect; on the % scale 0 is the no-effect control and ±100 the full control effect; nearly all actives have a fitted effect of over 65% in size
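Smad-responsive CAGA-GFP expression was quantified in HEPG2 cells exposed to compounds and 500 pg/mL final TGF-beta for 18 h at 37 degrees C; unstimulated wells defined full inhibition.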
TDP1 block = inhibitors of human tyrosyl-DNA phosphodiesterase TDP1; Q9NUW8; recombinant TDP1, AlphaScreen DNA substrate cleavage; Potency, µM (doses to about 130 µM), without a hit: top-dose activity change, negative = inhibition, usual class: inhibitors; 350,000 tested, 0.28% active; AID 485290; further: potency means the concentration at half of the fitted maximal effect; on the % scale 0 is the no-effect control and ±100 the full control effect; nearly all actives have a fitted effect of over 40% in size
Target sequence (Q9NUW8 whole entry, looked up): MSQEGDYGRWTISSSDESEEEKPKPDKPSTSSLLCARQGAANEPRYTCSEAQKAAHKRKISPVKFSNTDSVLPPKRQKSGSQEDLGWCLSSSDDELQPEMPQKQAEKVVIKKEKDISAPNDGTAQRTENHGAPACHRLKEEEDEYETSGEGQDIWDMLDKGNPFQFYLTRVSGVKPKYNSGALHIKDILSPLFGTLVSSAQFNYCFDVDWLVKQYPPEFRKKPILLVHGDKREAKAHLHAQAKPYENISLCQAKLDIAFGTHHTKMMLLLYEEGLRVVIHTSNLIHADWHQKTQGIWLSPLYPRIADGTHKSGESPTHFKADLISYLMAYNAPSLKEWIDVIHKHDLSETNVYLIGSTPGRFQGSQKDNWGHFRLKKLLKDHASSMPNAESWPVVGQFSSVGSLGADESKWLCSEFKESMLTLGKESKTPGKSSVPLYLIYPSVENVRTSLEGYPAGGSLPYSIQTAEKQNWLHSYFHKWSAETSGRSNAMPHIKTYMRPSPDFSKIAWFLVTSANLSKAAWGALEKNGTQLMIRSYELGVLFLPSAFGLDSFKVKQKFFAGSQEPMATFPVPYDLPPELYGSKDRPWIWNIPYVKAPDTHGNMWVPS
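Signal: AlphaScreen proximity between streptavidin donor and anti-FITC acceptor beads on intact substrate. Reaction: Tdp1 1 nM, substrate 15 nM final, 5 min RT after 15 min compound preincubation.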
* = called active by the depositor; ? = inconclusive; · = no result given; [ ] = remark or other dose. An excerpt weighted towards active compounds, which were near 19% of everything screened. Unless noted, the call rests on the fitted dose curve; in most records, active means well fitted curve in the direction sought with a large enough effect; inconclusive means small, poorly fitted or top-dose-only effect, or another doubt; inactive means no such curve, though single readings can be large; an effect the other way counts as inactive or inconclusive.

SMILES	DT40 TDP1 no CPT	IL1B secr inh	DT40 TDP1 CPT	HepG2 tox	TGFb SMAD3 inh	TDP1 block
C=CCNc1nc2ccccc2c(=O)[nH]1	21µM*	31	?	5%	11%	5%
COc1ccc(CCC(=O)O)cc1	-2%	·	-4%	-3%	2%	·
COc1ccccc1NS(=O)(=O)c1cccc(NC(=O)c2cc3ccccc3oc2=O)c1	18µM*	22	?	-4%	7%	0%
Cc1cc(Cl)c(OCCn2ccnc2)c(Br)c1	?	9	12µM*	-3%	-7%	3%
O=C(CCN1C(=O)/C(=C/c2ccccc2Cl)SC1=S)NC1CCS(=O)(=O)C1 (centres undefined)	-1%	0	-19%	-7%	-9%	-14%
Cc1ccc(CN(C(=O)COc2cc(C)c(Cl)c(C)c2)c2ccccn2)o1	18µM*	·	?	-39%	?	5%
COc1cc(N/C(N)=N/c2nc(C)cc(C)n2)cc(OC)c1	21µM*	0	16µM*	-39%	1%	·
N#C/C(=C\c1cccc(Br)c1)C(=O)N1CCCCC1	12µM*	?	13µM*	-180%	?	0%
Cc1ccc(S(=O)(=O)Oc2ccc(N=Nc3ccc(-c4ccc(N=Nc5c(O)ccc6cc(S(=O)(=O)O)cc(S(=O)(=O)O)c56)c(C)c4)cc3C)cc2)cc1	·	·	·	·	·	25%
COc1ccccc1C(=O)NC(C(=O)NCCc1nc2ccccc2[nH]1)=C(C)C	-1%	21	-10%	-5%	-8%	0%
CCN(CC)C(=O)c1csc([C@@H]2O[C@H](CO)[C@H](O)[C@H](O)[C@H]2O)n1	11%	2	5%	10%	6%	·
O=C(c1ccc2ccccc2c1)N1CCN(c2ccc(O)cc2)CC1	?	2	?	-61%	-25%	2%
C=Cc1ccc(Cn2ccn(-c3ccc(F)c(F)c3)c(=O)c2=O)cc1	3%	·	1%	-9%	-4%	3%
Nc1cc(-c2ccc(OC(F)(F)F)cc2)nn1-c1ccc(Cl)c(Cl)c1	?	-65*	?	-103%	?	6%
COc1ccc(C)cc1N(C(=O)c1ccccc1)c1nc2ccccc2s1	?	-3	-28%	-52%	-3%	2%
Cc1ccc(S(=O)(=O)N2CCCN(S(=O)(=O)c3ccc(C)c(C)c3)CC2)cc1C	18µM*	0	23µM*	-14%	5%	-1%
C=C(C)C(=O)OC	·	·	·	·	·	10%
CCOC(=O)N/N=C1/C[C@@H](O)[C@@H](O)[C@@H]2[C@H]3C(=O)N(c4ccc(F)cc4F)C(=O)[C@@H]3CC[C@H]12	·	·	·	·	·	5%[21 µM]
CCc1cc2c(nc1CC)CCN(CC/C(C)=N/OC[C@@H](C)[C@H](OCc1ccccc1)C(C)C)C2	·	·	·	·	·	7%[21 µM]
CN(C)c1ccc(-c2csc(C(O)c3ccc(F)c(F)c3)n2)cc1 (centres undefined)	15µM*	-15	16µM*	-38%	-23%	·
Cn1nc(C(=O)Nc2nc(-c3ccc(F)cc3)cs2)ccc1=O	6.5µM*	?	?	-15%	?	3%
C1=C/C(=C2/C=Cc3ccccc32)c2ccccc2N1	-93%	·	?	-34%	?	·
CC1(C)OCC(C2CC(c3ccccc3)NS(=O)(=O)O2)O1 (centres undefined)	0%	9	16%	-1%	2%	·
